Assay [1] relates to Vero E6 infected with SARS-CoV-2. The assay can be described thus: morphology score (similarity to uninfected cells); higher = more like uninfected cells. The settings on record: 24 h.
Assay [2] shares this test system. The assay can be described thus: SARS-CoV-2 infection rate relative to infected DMSO; higher = more infection, active = 60 or less. As to conditions: 24 h.

Turning to `CC(CCc1ccccc1)NCC(O)c1ccc(O)c(C(N)=O)c1` (stereo not given) [labetalol] (10 µM), in assay [1], the morphology score is -0.119. Also, the SARS-CoV-2 infection rate in assay [2] is 114% (inactive).
In the case of `CC(=O)OCC1=C(C(=O)O)N2C(=O)[C@@H](NC(=O)CCCC(N)C(=O)O)C2SC1` (stereo not given in full) [cephalosporin-c-zn] (10 µM), the morphology score in assay [1] was 0.00489. In assay [2], the SARS-CoV-2 infection rate was 97% (inactive).
In the case of `O=C(/C=C/c1ccc2ccccc2n1)c1ccncc1` (0.833333 µM), the morphology score in assay [1] amounted to 0.0453. In addition, the SARS-CoV-2 infection rate in assay [2] was 104% (inactive).
Take `O=C(O)c1ccc2c(c1)nc(Nc1cccc(Cl)c1)c1ccncc12` (10 µM): the morphology score in assay [1] was found to be 0.237. For the same compound, in assay [2], the SARS-CoV-2 infection rate was 103% (inactive).
For `O=C(O)[C@H]1O[C@@H](Oc2cc3oc(-c4ccccc4)cc(=O)c3c(O)c2O)[C@H](O)[C@@H](O)[C@@H]1O` [baicalin] (10 µM), in that order: 0.165 and 100% (inactive).
In assay [1], `N[C@@H](CCC(=O)N[C@@H](CSN=O)C(=O)NCC(=O)O)C(=O)O` [S-nitrosoglutathione] (10 µM) came in with a morphology score of 0.164. Besides, the SARS-CoV-2 infection rate in assay [2] was 104% (inactive).
In assay [1], `CC(C)N(CCC(C(N)=O)(c1ccccc1)c1ccccn1)C(C)C` (stereo not given) [disopyramide] (10 µM) returned a morphology score of 0.157. In assay [2], the SARS-CoV-2 infection rate is 104% (inactive).
The compound `CCC(C(=O)O)c1ccc(CC(C)C)cc1` (stereo not given) [butibufen] (10 µM) showed a morphology score in assay [1] of 0.268. In addition, the SARS-CoV-2 infection rate in assay [2] is 108% (inactive).
For the compound `Cc1ccc2c(c1)=C(c1ccccc1)C(C1=NN(C(=O)CCC(=O)O)C(c3ccc(Br)cc3)C1)C(=O)N=2` (stereo not given) (10 µM), the morphology score in assay [1] was -0.085. Further, the SARS-CoV-2 infection rate in assay [2] was 104% (inactive).
For `COc1cc2c(NC3CCN(CC4CCCCC4)CC3)nc(N3CCCN(C(C)C)CC3)nc2cc1OCCCN1CCCCC1` (0.833333 µM) the same measures were 0.165 and 92% (inactive).
